# Source: PubChem BioAssay
# gsp ag = qHTS for Agonist of gsp, the Etiologic Mutation Responsible for Fibrous Dysplasia/McCune-Albright Syndrome: qHTS. gsp mutant cells, cAMP HTRF, 30 min. Potency, µM (highest dose often 76.9 µM), for inactives: at the highest dose activation (cAMP increase), most hits filed as activators. 340,000 tested, 0.13% active. AID 624287, 2012; active means well fitted activation curve with a large enough effect; inconclusive means small, poorly fitted or top-dose-only effect, or another doubt; inactive means no such curve, though single readings can be large or run the other way; cell line not stated here;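 further: phosphodiesterase inhibitor Ro 20-1724 added with compounds to block cAMP breakdown; potency means the concentration at half of the fitted maximal effect; nearly all actives have a fitted effect of over 60% in size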
#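 Cells stably selected in G418 were plated at 2000/well, grown 16-24 hr, then given compounds in DMSO with the PDE inhibitor […] (300 uM solution added) for 30 min at 37C; cAMP was read by HTRF.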
# BRCA1 expr up = qHTS Assay to Identify Small Molecule Activators of BRCA1 Expression; MCF7-BRCA1-FFLuc reporter, luminescence, 48 h; response scale: scaled: vehicle 0%, 10 µM genistein 100%; Potency, µM (doses to about 46.1 µM), for the others: at the top dose activation, most hits filed as activators; 380,000 tested, 1.1% active; AID 624202, 2012; further: potency means the concentration at half of the fitted maximal effect; nearly all actives have a fitted effect of over 80% in size
#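 Luminescence from a BRCA1-driven firefly luciferase in MCF7 cells was read after 48 h compound exposure at 37 C. Data normalized against DMSO and a 10microM genistein activation control, then curve-fitted across the titration.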
# gsp antag = qHTS for Antagonists of gsp, the Etiologic Mutation Responsible for Fibrous Dysplasia/McCune-Albright Syndrome: qHTS; gsp-mutant cells, cAMP HTRF, 30 min; Potency, µM (highest dose often 76.9 µM), inactives show at the highest dose activity change, negative = inhibition, usual class: inhibitors; 340,000 tested, 0.4% active; calls by dose curve; cell line not stated here;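 further: intracellular cAMP measured with PDE inhibitor Ro 20-1724 present during compound exposure; potency means the concentration at half of the fitted maximal effect; on the % scale 0 is the no-effect control and ±100 the full control effect; nearly all actives have a fitted effect of over 65% in size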
#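 G418-selected cells were plated in DMEM/10% FBS for 16-24 h at 37C, then treated with compounds plus the PDE inhibitor […] (300 uM solution added) for 30 min at 37C. Intracellular cAMP was measured by HTRF after 30 min lysis at room temperature.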
# IL2 activator = qHTS of IL-2 Activators. AID 652025, 2013. 360,000 tested, 0.065% active. IL-2 activation reporter assay, cell-based qHTS; stimulated with anti-CD3/CD4/CD28 beads; in transgenic mouse T cells. activation, % (series mostly up to about 46 µM); in the data active means activation above about 50%; inconclusive means mostly about 30% to 49%; further: 0% is about no effect
#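 Readout is EGFP and DsRed signal by fluorescent plate cytometry after 18 h at 37 degrees C. Transgenic mouse T cells (750/well) received compound for 60 min before bead stimulation (anti-CD3, anti-CD4, anti-CD28); memory T cells served as non-tolerant control.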
# mIDH1 inhibitor = qHTS for Inhibitors of mutant isocitrate dehydrogenase 1 (IDH1): qHTS; Isocitrate dehydrogenase [NADP] cytoplasmic (Homo sapiens), O75874; IDH1-R132H enzyme, NADPH consumption, diaphorase/resazurin fluorescence; Potency, µM (top dose mostly 76.6 µM), without a hit: top-dose activity change, negative = inhibition, hits mostly inhibitors; 390,000 tested, 0.093% active; AID 602179, 2012; further: potency means the concentration at half of the fitted maximal effect; on the % scale 0 is the no-effect control and ±100 the full control effect; nearly all actives have a fitted effect of over 65% in size
# Target sequence (O75874 whole entry R132H, stated change not applied): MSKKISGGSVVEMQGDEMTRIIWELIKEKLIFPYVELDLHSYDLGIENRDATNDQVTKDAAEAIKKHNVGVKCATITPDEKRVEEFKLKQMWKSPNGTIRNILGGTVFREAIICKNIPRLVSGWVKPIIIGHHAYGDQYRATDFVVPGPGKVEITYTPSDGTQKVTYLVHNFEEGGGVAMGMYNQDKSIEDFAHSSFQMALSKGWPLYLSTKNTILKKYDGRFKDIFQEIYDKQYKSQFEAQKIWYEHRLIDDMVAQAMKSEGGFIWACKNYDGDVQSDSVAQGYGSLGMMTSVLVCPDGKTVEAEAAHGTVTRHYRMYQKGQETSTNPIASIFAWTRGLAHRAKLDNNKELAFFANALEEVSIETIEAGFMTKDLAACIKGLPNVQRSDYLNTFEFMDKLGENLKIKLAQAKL
#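 IDH1-R132H (0.5 ug/mL) preincubated 30 min with compound, then NADPH (0.016 mM) and alpha-KG (2 mM) added; 80 min at RT, pH 7.5. Remaining NADPH coupled via diaphorase/resazurin to fluorescence (540/590 nm); concentration-response curves normalized to no-enzyme control.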
# * hit, by the source's call; ? = inconclusive; / = not tested or not shown; [ ] = another dose, or the depositor's remark. Only some compounds are listed: those with a hit (about 1.5% of all), similar ones and a draw of the others. Unless noted, the call rests on the fitted dose curve; in most records, active means well fitted curve in the direction sought with a large enough effect; inconclusive means small, poorly fitted or top-dose-only effect, or another doubt; inactive means no such curve, though single readings can be large; an effect the other way counts as inactive or inconclusive.
SMILES,gsp ag,BRCA1 expr up,gsp antag,IL2 activator,mIDH1 inhibitor
CC1SCC(NC(=O)c2ccc(Cl)cc2)CS1 (configuration not stated),2.4%[15.4 µM],11.2µM*,6.9%,0.9,15.5%
O=C(Nc1cc(Cl)ccc1O)c1cc(-c2ccco2)on1,4.2%[15.4 µM],6.31µM*,-3.5%,-1.8,4.9%
COc1cccc(NC(=O)c2ccc(NC(=O)C(C)C)cc2)c1,8.0%[15.4 µM],10µM*,-11.6%,1.2,-4.6%
c1ccc(CCSc2ncnc3nc[nH]c23)cc1,-62.4%,3.16µM*,-8.3%,-1.4,-0.9%
COc1ccc(-c2csc(C(O)c3ccccc3)n2)cn1 (configuration not stated),/,11.2µM*,/,0.9,/
COCCCn1c(SCc2ccccc2F)nc2c(sc3ccccc32)c1=O,/,14.1%,/,/,13.6%
O=C(c1cc(COc2ccc(F)cc2Cl)on1)N1CCc2ccccc2C1,3.1%,17.9%,-5.3%,-3.0,0.0%
COc1ccc(C(=O)c2ccccc2)c2c(O)ccc(C(=O)c3ccccc3)c12,-10.9%,-66.9%,28.2µM*,-0.4,-2.5%
c1ccc(-c2noc(-c3cccc4ccccc34)n2)nc1,-15.3%,-15.2%,-17.3%,-1.8,7.8%
CCCCNc1c(-c2ccc(-c3cccc(Cl)c3)cc2)nc2ccccn12,/,8.91µM*,-15.3%,-0.4,-3.4%[38.3 µM]
O=C(COC(=O)COc1ccccc1[N+](=O)[O-])Nc1ccc2c(c1)OCO2,-22.7%,-15.1%,-1.5%,0.3,3.9%
CCSc1nc2ccccc2n1CCOc1ccccc1,13.6%,14.1µM*,?,-1.2,2.3%
COC(=O)c1ccc(NC(=O)c2nc(S(=O)(=O)Cc3ccccc3F)ncc2Cl)cc1,/,-50.6%,/,/,/
CCCCn1cnc2sc(-c3ccccc3)cc2c1=O,-0.5%,?,-12.8%,-2.5,6.2%
O=C(OCC(=O)N1CCOCC1)c1ccc2ccccc2c1O,1.9%,3.16µM*,9.3%,-1.7,2.5%
COc1ccc(-c2coc3cc(O[C@@H]4O[C@H](CO)[C@@H](O)[C@H](O)[C@H]4O)c(OC)cc3c2=O)cc1,10.5%,11.2µM*,12.9%,0.8,10.7%
O=C(NCc1ccco1)c1ccc(N2CCCC2=O)cc1,2.2%,48.3%,1.4%,-0.8,-2.6%
O=C(COc1ccccc1)NC(=S)Nc1ccc2c3c(cccc13)CC2,35.5µM*,-20.9%,4.0%,0.2,4.3%
O=C(Cc1ccc(F)cc1)NCCc1csc2nc(-c3ccccc3F)nn12,/,/,/,/,-1.6%
CO[C@H]1CN(C)C(=O)c2ccc(NC(=O)C3CCC3)cc2OC[C@H](C)N(Cc2ccccn2)C[C@@H]1C,/,/,/,0.5,/
CC1(C)CC(C(CCN(Cc2ccccc2)C(=O)c2ccco2)c2ccc(F)cc2)CCO1 (configuration not stated),-3.0%,-100.9%,28.2µM*,-0.4,-24.8%
Cc1ccc(C)c(NC(=O)CN2CCN(C3CCCCC3)C(=O)C2=O)c1,/,/,/,/,21.1%
Cc1ccc(-c2nc(C(=O)NCC3CCCO3)cc3c2[nH]c2ccccc23)cc1 (configuration not stated),/,-71.7%,?,-0.4,-6.2%
CN(C(=O)c1cc2c(=O)n3ccccc3nc2n1C)C1CCCCC1,?,1.41µM*,17.6%,-3.2,8.1%
O=S(=O)(c1ccccc1)N1CCN(c2cc(-c3ccccc3)nc3ncnn23)CC1,-2.3%,-60.6%,3.55µM*,-2.1,-2.1%
SMILES,gsp ag,BRCA1 expr up,gsp antag,IL2 activator,mIDH1 inhibitor
COc1ccc(CNC(=O)Cc2csc3nc(-c4ccc(C)cc4)cn23)cc1,/,/,/,/,-19.7%
Cc1nn(-c2ccc(N3CCCC3)nn2)c(C)c1CCC(=O)Nc1ccc(F)c(Cl)c1,/,/,/,/,12.8%
Cc1cccc(C(=O)Nc2sc(C(=O)N3CCCC3)c(C)c2C#N)c1,7.3%,-9.4%,31.6µM*,-1.9,-0.1%
O=C(COC(=O)c1cc(-c2cccs2)nc2ccccc12)c1ccc(F)cc1,/,/,/,/,-4.4%
CCOc1ccc(C2C(C(=O)c3ccc(C)o3)=C(O)C(=O)N2Cc2cccnc2)cc1 (configuration not stated),7.94µM*,0.0%,29.6%,-2.9,-20.4%
O=C(c1cc2cc3ccc(Cl)cc3nc2o1)N1CCCCCC1,-12.4%,2.24µM*,15.2%,-2.6,-4.3%
CC(=O)Nc1ccc2oc(-c3cc(F)c(F)cc3Cl)nc2c1,19.6%,48.7%,-0.4%,2.1,3.2%
CCN(Cc1ccccc1)c1cc2c(c3c1ccn3C)C1CCC2C1 (configuration not stated),/,-8.2%,/,1.8,/
CCOc1cc(/C=N/O)ccc1OCc1ccc([N+](=O)[O-])cc1,-1.6%,8.5%,20.3%,-0.8,15.8%
N/C(=N\OC(=O)COc1ccc(Cl)cc1Br)c1ccncc1,0.3%[15.4 µM],2.51µM*,12.4%,-4.5,5.3%
CC(=O)c1ccc(NC(=O)CCc2c(C)nn(-c3ccc(N4CCCCC4)nn3)c2C)cc1,/,/,/,/,0.0%
CC(=O)Nc1ccc(NC(=O)CN2C(=O)CCc3cc(S(=O)(=O)N4CCCCC4)ccc32)cc1,/,0.0%,/,/,-23.5%
Cc1ccc2nc(SCn3nnc4ccccc4c3=O)[nH]c2c1,-16.1%[15.4 µM],?,-6.4%,4.8,5.1%
CCn1cc(Br)c(C(=O)NC(C)c2ccccc2)n1 (configuration not stated),?,0.2%,8.1%,71.7*,4.0%
O=C(NC1=NCCS1)c1ccc(C(F)(F)F)cc1,?,3.98µM*,12.7%,-2.8,26.0%
COc1ccc(NC(=O)c2ccc(Oc3ncccn3)cc2)cc1,9.3%,8.91µM*,5.8%,-0.6,23.3%
Cc1cnc2cc(Cl)ccc2c1SCC(=O)O,10µM*,-15.1%,-5.1%,-0.9,3.5%
COc1ccc(NC(=O)c2coc(C)c2)cc1,?,5.62µM*,8.1%,0.2,-2.4%
C(=N\n1cnnc1)/c1ccc(OCc2ccccc2)cc1,-15.1%,12.6µM*,-1.9%,2.3,9.8%
COc1ccc(/C=C/C(=O)Nc2ccc(C)c(S(=O)(=O)N3CCOCC3)c2)cc1,/,-33.7%,31.6µM*,-0.6,-6.9%
COc1cccc2c3c(c(=O)[nH]c12)CCC(C)(C)O3,-20.6%,34.4%,5.9%,-0.4,0.1%
CCc1ccc(-c2csc(NC(=O)Oc3ccccc3)n2)cc1,2.8%[15.4 µM],7.94µM*,1.1%,-1.9,4.9%
N=C1/C(=C/c2ccc(OCc3ccccc3F)cc2)C(=O)N=C2SC(CC(=O)N3CCOCC3)=NN12,?,?,-7.7%,-4.4,-0.6%
COc1ccc(-c2csc3nc(-c4cccnc4)nc(N4CCC(C(N)=O)CC4)c23)cc1OC,?,-62.3%,-7.0%,-0.9,?
O=C1C(=O)N(CCCN2CCOCC2)C(c2ccc(Cl)cc2)/C1=C(\O)c1ccc2c(c1)OCCO2 (configuration not stated),11.2µM*,5.8%,27.9%,0.5,5.8%
